Results as given in PubChem BioAssay (Tox21).
Records with an inconclusive call do not appear. Active and inactive are the calls of the source. Unless noted, calls come from the whole dose curve; as a rule, active = well fitted curve in the direction sought with a large enough effect in the repeat runs; inconclusive = weak or mixed curves; inactive = no such curve, though single readings can be large; an effect the other way counts as inactive or inconclusive.

How the values were obtained:
[1] = qHTS assay to identify small molecule agonists of the TGF-beta/Smad signaling pathway - cell viability counter screen (AID 1346829); details: SBE-bla HEK293T viability, CellTiter-Glo luminescence, 5 h; series mostly up to 76.8 µM; note: top concentration of the series differs between compounds; nearly all actives have a fitted effect of over 45% in size
Method in brief: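 SBE-bla HEK 293T cells plated overnight, compound exposure 5 hr at 37 C. Viability read in the same wells by CellTiter-Glo luminescence after 30 min at room temperature, following the beta-lactamase read.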

[2] = qHTS assay to identify small molecule agonists of the TGF-beta/Smad signaling pathway (AID 1346859; active = well fitted activation curve with a large enough effect in the signal ratio in the repeat runs, not every such curve was filed as active; the % refers to the signal ratio); details: SBE-bla HEK293T, TGF-beta/Smad beta-lactamase reporter, 5 h; series mostly up to 76.8 µM
Method in brief: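 Screening used HEK 293T SBE-bla cells at 4,000/well. Test agents: 5 hr, 37 C. Detection: FRET substrate, 2 hr RT, then excitation 405 nm with emissions at 460 and 530 nm.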

[3] = Caspase-3/7 induction in HepG2 cells by small molecules, qHTS assay (AID 1346978); details: HepG2 caspase-3/7 activation, Caspase-Glo luminescence, 17 h; series mostly up to 92.4 µM; note: nearly all actives have a fitted effect of over 15% in size
Method in brief: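 Caspase-3/7 induction was measured by Caspase-Glo 3/7 luminescence (30 min, room temperature) after a 17 hr compound exposure of wild-type HepG2 cells seeded at 2,000 per well and pre-incubated 5 hr.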

[4] = Caspase-3/7 induction in CHO-K1 cells by small molecules, qHTS cell viability counter screen (AID 1346979); details: CellTiter-Fluor fluorescence, 17 h; series mostly up to 92.4 µM; note: nearly all actives have a fitted effect of over 35% in size
Method in brief: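 Following a 5hr settling period, CHO-K1 cells at 1,500 per well received DMSO-dissolved compounds. Cell viability was quantified 16hr later by CellTiter-Fluor fluorescence, measured after 1hr with reagent at 37C.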

[5] = molecular target: Nuclear receptor subfamily 1 group I member 2 (Homo sapiens) (UniProt O75469); assay: Human pregnane X receptor (PXR) small molecule agonists, qHTS assay (AID 1346982); details: PXR-Luc HepG2, CYP3A4 luciferase reporter, 24 h; series mostly up to 92.4 µM; note: nearly all actives have a fitted effect of over 35% in size; note: potency is the fitted concentration of half-maximal effect
Method in brief: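 Stable HepG2 line reporting PXR-mediated CYP3A4 expression via luciferase. Treatment: 24 hr with compounds in DMSO at 37 C. Detection: ONE-Glo luminescence.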

[6] = molecular target: Cytochrome P450 2C19 (Homo sapiens) (UniProt P33261); assay: Cytochrome P450 Family 2 Subfamily C Member 19 (CYP2C19) small molecule antagonists: luciferase reporter qHTS assay (AID 1671197); details: P450-Glo CYP2C19 enzyme, luciferin luminescence, 1 h; series mostly up to 115 µM; note: nearly all actives have a fitted effect of over 65% in size; note: potency is the fitted concentration of half-maximal effect
Method in brief: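 P450-Glo CYP2C19 system: enzyme-substrate mix with compound 10 min at room temperature, then NADPH regeneration solution, 1 h at 37C. Proluciferin-to-luciferin conversion detected by luminescence after 20 min with detection reagent; ketoconazole as positive control.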

[7] = molecular target: Cytochrome P450 2C9 (Homo sapiens) (UniProt P11712); assay: Cytochrome P450 Family 2 Subfamily C Member 9 (CYP2C9) small molecule antagonists: luciferase reporter qHTS assay (AID 1671198); details: P450-Glo CYP2C9 enzyme assay, luciferin luminescence; series mostly up to 115 µM; note: nearly all actives have a fitted effect of over 50% in size; note: potency is the fitted concentration of half-maximal effect
Method in brief: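 Enzyme-substrate mix preincubated with compound 10 min at room temperature; reaction started with NADPH regeneration solution, 1 h 37C. Luminescent luciferin product read after 20 min detection reagent.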

[8] = molecular target: Cytochrome P450 1A2 (Homo sapiens) (UniProt P05177); assay: Cytochrome P450 Family 1 Subfamily A Member 2 (CYP1A2) small molecule antagonists: luciferase reporter qHTS assay (AID 1671199); details: P450-Glo CYP1A2 enzyme, luciferin luminescence, 1 h; series mostly up to 115 µM; note: nearly all actives have a fitted effect of over 50% in size; note: potency is the fitted concentration of half-maximal effect
Method in brief: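 Read-out is luminescence from luciferin detection reagent (20 min) proportional to CYP1A2 activity; compounds in DMSO preincubated 10 min with enzyme and proluciferin substrate, then NADPH regeneration solution, 1 h, room temperature.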

[9] = molecular target: Voltage-gated inwardly rectifying potassium channel KCNH2 (Homo sapiens) (UniProt Q12809); assay: Human Ether-a-go-go-Related Gene (hERG) channel small molecule antagonists: fluorescence cell-based qHTS assay (AID 1671200); details: hERG-U2OS cells, FluxOR thallium flux fluorescence; series mostly up to 76.8 µM;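 note: hERG-expressing U2OS cells given a thallium stimulus after FluxOR II dye loading; nearly all actives have a fitted effect of over 50% in size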
Method in brief: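 In this thallium-flux screen, overnight-cultured U2OS cells bearing the channel are dye-loaded in darkness for an hour, rested 10 min at room temperature, and then monitored kinetically at 480/540 nm for two minutes post-stimulus.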

[10] = molecular target: Cytochrome P450 3A4 (Homo sapiens) (UniProt P08684); assay: Cytochrome P450 Family 3 Subfamily A Member 4 (CYP3A4) small molecule antagonists: luciferase reporter qHTS assay (AID 1671201); details: P450-Glo CYP3A4 enzyme, luciferin luminescence, 1 h; series mostly up to 115 µM; note: nearly all actives have a fitted effect of over 50% in size; note: potency is the fitted concentration of half-maximal effect
Method in brief: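 CYP3A4 activity was followed with a P450-Glo proluciferin substrate. Test compounds in DMSO were preincubated 10 min; NADPH regeneration then ran 1 h, and light output was read 20 min after detection reagent.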

[11] = Human pregnane X receptor (PXR) small molecule agonists, qHTS cell viability counter screen (AID 1346977); details: PXR-Luc HepG2 viability, CellTiter-Fluor, 24 h; series mostly up to 92.4 µM; note: nearly all actives have a fitted effect of over 50% in size
Method in brief: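 In each well, the PXR reporter HepG2 line was checked for viability: CellTiter-Fluor reagent added 23hr post-dosing, fluorescence read after 1hr incubation at 37C.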

[12] = Caspase-3/7 induction in HepG2 cells by small molecules, qHTS cell viability counter screen (AID 1346981); details: CellTiter-Fluor fluorescence, 17 h; series mostly up to 92.4 µM; note: nearly all actives have a fitted effect of over 30% in size
Method in brief: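 Treatment of HepG2 cells with DMSO-delivered compounds ran 16 hr at 37 C following a 5-hr pre-incubation of 2,000 cells/well. CellTiter-Fluor fluorescence, read after 1 hr, served as the viability measure in a qHTS format.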

[13] = molecular target: Thyrotropin-releasing hormone receptor (Homo sapiens) (UniProt P34981); assay: qHTS assay to identify small molecule antagonists of the thyrotropin-releasing hormone receptor (TRHR) signaling pathway (AID 1346877; active = well fitted inhibition curve with a large enough effect in the repeat runs, not every such curve was filed as active); details: TRHR-HEK293, TRH-induced calcium fluorescence, antagonist mode; series mostly up to 51.3 µM
Method in brief: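 Overnight-plated (18 h, 37 °C) HEK293 cells expressing TRHR were dye-loaded 2 h, treated with compound, then stimulated with TRH at 1 nM final. Fluorescence intensity was captured every second for 3 min.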

[14] = molecular target: Thyrotropin-releasing hormone receptor (Homo sapiens) (UniProt P34981); assay: qHTS assay to identify small molecule agonists of the thyrotropin-releasing hormone receptor (TRHR) signaling pathway (AID 1346891; calls by dose curve); details: TRHR-HEK293 calcium fluorescence, agonist mode; series mostly up to 57.6 µM
Method in brief: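 Readout was intracellular calcium fluorescence in TRHR-Hek293 cells. Cells were incubated 18 h, dye-loaded 2 h at 37 °C, and treated with compound in agonist mode.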

[15] = Caspase-3/7 induction in CHO-K1 cells by small molecules, qHTS assay (AID 1346980); details: CHO-K1 caspase-3/7 induction, Caspase-Glo luminescence, 17 h; series mostly up to 92.4 µM; note: nearly all actives have a fitted effect of over 15% in size
Method in brief: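 Luminescent Caspase-Glo 3/7 read (30min, room temperature) quantified apoptosis induction. Cells were wild-type CHO-K1, treated with compound for 17hr at 37 C and 5% CO2.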

[16] = molecular target: Cytochrome P450 2D6 (Homo sapiens) (UniProt P10635); assay: Cytochrome P450 Family 2 Subfamily D Member 6 (CYP2D6) small molecule antagonists: luciferase reporter qHTS assay (AID 1671196); details: P450-Glo CYP2D6 enzyme assay, luciferin luminescence, 1 h; series mostly up to 115 µM; note: nearly all actives have a fitted effect of over 50% in size; note: potency is the fitted concentration of half-maximal effect
Method in brief: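 Chemicals tested for interference with CYP2D6 activity; proluciferin substrate, NADPH regeneration, 1 h at room temperature, luminescent detection.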

[17] = molecular target: Nuclear receptor subfamily 1 group I member 2 (Rattus norvegicus) (UniProt Q9R1A7); assay: Rat pregnane X receptor (rPXR) activation by small molecules, qHTS assay (AID 1346983); details: rPXR luciferase reporter cells, One-Glo luminescence, 24 h; max activation: hits give high values; note: nearly all actives have a fitted effect of over 20% in size; note: potency is the fitted concentration of half-maximal effect
Method in brief: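 Luminescent readout (One-Glo luciferase, 30 min room temperature) followed 24 hr compound treatment at 37 C of rPXR cells plated 2,000 per well and preincubated 5hr; qHTS format with compounds delivered in DMSO.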

[18] = molecular target: Nuclear receptor subfamily 1 group I member 2 (Homo sapiens) (UniProt O75469); assay: CYP3A4 induction through human pregnane X receptor (PXR) by small molecules, qHTS assay (AID 1346984); details: DPX-2 HepG2 PXR, CYP3A4-luciferin luminescence, 24 h; series mostly up to 46.1 µM; note: nearly all actives have a fitted effect of over 40% in size
Method in brief: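 After 24 h at 37C with compound, DPX-2 cells (HepG2, co-transfected PXR response element and CYP3A4 promoter-luciferase) got 3uM final P450-Glo Luciferin-IPA for 3 h; One-Glo luminescence followed.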

[19] = molecular target: Nuclear receptor subfamily 1 group I member 2 (Homo sapiens) (UniProt O75469); assay: Human pregnane X receptor (PXR) activation by small molecules, qHTS assay (AID 1346985); details: DPX-2 HepG2 CYP3A4-luciferase, 24 h; series mostly up to 38.3 µM; note: nearly all actives have a fitted effect of over 40% in size
Method in brief: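 DPX-2 cells (HepG2 co-transfected with a PXR response element and a CYP3A4-promoter luciferase construct) were seeded at 2,000 per well, rested 5 hr at 37C, then exposed to DMSO-dissolved compounds for 24 hr. Activation was read as luciferase luminescence.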
% is set by controls: 0 for no effect and ±100 for the full control effect.

Chain of Cytochrome P450 1A2 (Homo sapiens) (P05177 whole entry, looked up): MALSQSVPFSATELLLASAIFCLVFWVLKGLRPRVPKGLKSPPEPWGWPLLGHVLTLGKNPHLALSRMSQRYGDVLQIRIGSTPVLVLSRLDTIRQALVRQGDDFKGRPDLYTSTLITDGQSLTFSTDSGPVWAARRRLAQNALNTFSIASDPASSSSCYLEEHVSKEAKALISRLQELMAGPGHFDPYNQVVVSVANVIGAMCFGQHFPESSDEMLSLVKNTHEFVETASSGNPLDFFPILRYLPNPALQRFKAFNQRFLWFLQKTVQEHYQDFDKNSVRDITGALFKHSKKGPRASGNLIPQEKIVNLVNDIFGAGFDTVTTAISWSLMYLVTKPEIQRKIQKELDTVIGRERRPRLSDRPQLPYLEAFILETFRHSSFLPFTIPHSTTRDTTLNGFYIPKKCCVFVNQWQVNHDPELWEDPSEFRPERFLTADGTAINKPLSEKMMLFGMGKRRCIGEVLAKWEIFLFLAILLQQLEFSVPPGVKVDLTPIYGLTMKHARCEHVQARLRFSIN
Chain of Cytochrome P450 2D6 (Homo sapiens) (P10635 whole entry, looked up): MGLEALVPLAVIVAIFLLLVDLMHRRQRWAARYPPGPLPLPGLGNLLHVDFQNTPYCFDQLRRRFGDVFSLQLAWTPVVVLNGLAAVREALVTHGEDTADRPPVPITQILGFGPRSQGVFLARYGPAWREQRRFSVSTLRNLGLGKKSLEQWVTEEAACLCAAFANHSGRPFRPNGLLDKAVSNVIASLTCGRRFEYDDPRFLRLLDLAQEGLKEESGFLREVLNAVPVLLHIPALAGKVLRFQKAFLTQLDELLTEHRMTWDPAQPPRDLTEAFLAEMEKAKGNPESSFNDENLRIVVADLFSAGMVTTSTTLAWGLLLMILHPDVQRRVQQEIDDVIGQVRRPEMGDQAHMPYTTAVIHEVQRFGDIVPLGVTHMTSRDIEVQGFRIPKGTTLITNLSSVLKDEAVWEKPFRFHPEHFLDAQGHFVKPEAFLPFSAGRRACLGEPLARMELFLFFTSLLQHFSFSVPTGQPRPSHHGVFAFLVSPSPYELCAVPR
Chain of Nuclear receptor subfamily 1 group I member 2 (Homo sapiens) (O75469 whole entry, looked up): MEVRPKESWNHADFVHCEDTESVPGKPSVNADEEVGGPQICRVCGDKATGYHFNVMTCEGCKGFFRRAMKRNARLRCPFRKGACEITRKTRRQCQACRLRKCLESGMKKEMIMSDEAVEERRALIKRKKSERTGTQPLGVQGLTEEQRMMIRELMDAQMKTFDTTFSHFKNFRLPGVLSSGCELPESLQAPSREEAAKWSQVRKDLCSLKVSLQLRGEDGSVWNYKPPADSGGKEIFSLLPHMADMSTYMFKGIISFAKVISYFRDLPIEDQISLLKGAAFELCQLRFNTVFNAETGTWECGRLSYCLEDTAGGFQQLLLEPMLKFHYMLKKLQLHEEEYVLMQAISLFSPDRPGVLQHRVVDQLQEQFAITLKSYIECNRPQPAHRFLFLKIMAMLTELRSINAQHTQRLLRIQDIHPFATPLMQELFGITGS
Chain of Cytochrome P450 2C19 (Homo sapiens) (P33261 whole entry, looked up): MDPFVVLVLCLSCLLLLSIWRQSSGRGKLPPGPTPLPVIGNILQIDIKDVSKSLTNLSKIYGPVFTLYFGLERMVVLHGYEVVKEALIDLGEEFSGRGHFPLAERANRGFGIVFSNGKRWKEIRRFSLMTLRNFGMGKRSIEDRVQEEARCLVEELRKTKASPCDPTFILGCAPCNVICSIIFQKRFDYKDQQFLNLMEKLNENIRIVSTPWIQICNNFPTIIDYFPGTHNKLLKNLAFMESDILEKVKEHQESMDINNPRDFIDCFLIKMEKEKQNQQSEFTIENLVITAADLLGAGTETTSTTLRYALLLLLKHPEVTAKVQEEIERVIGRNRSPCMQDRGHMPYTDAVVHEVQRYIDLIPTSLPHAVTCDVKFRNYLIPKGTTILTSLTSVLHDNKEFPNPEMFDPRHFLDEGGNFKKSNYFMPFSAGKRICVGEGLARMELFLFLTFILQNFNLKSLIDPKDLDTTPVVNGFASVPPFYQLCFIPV
Chain of Cytochrome P450 3A4 (Homo sapiens) (P08684 whole entry, looked up): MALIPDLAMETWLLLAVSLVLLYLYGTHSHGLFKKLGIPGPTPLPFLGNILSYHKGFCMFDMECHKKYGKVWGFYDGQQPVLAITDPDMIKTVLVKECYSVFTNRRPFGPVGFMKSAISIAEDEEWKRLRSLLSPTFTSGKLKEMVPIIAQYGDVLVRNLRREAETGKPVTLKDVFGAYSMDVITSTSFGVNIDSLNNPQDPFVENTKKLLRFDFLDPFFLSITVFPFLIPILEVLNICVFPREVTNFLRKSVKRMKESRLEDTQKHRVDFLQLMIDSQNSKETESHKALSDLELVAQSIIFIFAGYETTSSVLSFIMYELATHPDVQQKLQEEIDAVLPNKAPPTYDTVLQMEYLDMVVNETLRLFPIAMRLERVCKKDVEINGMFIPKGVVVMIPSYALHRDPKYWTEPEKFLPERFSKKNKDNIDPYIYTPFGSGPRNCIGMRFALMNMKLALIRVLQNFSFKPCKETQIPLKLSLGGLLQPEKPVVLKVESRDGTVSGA
Chain of Cytochrome P450 2C9 (Homo sapiens) (P11712 whole entry, looked up): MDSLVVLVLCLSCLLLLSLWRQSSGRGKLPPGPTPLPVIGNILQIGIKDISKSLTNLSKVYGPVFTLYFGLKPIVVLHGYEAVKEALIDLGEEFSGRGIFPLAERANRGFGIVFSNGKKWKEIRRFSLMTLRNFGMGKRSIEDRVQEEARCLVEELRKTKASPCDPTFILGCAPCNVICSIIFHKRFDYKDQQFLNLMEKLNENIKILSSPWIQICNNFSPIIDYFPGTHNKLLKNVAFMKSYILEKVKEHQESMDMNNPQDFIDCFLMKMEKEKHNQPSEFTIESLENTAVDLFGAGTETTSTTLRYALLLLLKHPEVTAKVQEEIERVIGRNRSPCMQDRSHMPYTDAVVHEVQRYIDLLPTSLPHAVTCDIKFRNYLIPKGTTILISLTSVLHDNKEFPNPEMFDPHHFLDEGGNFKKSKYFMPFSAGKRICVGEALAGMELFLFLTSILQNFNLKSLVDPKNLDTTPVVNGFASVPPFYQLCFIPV
Chain of Voltage-gated inwardly rectifying potassium channel KCNH2 (Homo sapiens) (Q12809 whole entry, looked up): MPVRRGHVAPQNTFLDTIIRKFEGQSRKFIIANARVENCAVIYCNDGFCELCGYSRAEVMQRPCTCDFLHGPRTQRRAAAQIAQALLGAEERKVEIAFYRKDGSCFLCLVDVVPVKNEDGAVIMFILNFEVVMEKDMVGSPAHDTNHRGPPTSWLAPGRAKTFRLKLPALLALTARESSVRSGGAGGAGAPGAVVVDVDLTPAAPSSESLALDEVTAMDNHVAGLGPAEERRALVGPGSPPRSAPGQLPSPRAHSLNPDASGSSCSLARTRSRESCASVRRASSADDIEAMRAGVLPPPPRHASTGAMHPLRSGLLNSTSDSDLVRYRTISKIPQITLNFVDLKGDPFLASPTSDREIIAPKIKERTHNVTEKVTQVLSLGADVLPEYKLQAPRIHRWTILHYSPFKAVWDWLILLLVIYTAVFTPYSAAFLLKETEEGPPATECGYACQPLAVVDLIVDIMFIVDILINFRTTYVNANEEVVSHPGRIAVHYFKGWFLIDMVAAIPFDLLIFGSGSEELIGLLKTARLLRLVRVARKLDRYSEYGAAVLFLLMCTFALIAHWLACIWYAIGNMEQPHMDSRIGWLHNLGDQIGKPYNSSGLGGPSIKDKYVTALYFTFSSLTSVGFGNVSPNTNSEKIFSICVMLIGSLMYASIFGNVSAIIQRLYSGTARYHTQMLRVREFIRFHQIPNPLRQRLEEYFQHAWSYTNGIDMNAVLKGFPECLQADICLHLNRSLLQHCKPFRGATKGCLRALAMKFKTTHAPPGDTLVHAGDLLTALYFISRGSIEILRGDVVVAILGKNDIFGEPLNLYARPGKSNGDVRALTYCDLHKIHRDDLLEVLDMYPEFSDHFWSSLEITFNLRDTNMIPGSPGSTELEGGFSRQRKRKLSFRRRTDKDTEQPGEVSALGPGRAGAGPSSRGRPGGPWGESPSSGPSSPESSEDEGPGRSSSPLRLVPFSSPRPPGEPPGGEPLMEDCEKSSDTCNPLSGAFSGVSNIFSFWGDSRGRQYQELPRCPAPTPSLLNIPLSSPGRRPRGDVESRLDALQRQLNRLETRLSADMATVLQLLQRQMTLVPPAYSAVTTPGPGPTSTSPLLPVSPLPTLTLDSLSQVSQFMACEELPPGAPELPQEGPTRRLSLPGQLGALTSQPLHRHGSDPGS
Chain of Nuclear receptor subfamily 1 group I member 2 (Rattus norvegicus) (Q9R1A7 whole entry, looked up): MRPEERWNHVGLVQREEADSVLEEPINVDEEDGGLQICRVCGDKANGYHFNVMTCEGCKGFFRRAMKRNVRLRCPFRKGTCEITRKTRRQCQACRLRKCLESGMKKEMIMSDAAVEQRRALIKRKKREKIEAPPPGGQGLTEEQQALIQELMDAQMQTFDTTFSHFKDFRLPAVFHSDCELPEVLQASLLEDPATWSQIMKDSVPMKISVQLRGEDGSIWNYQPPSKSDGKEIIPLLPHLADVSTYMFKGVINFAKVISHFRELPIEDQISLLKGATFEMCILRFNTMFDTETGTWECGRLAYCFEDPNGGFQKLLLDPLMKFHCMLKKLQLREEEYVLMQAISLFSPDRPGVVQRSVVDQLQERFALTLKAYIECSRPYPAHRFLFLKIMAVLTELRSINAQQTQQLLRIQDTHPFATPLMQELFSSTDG
Chain of Thyrotropin-releasing hormone receptor (Homo sapiens) (P34981 whole entry, looked up): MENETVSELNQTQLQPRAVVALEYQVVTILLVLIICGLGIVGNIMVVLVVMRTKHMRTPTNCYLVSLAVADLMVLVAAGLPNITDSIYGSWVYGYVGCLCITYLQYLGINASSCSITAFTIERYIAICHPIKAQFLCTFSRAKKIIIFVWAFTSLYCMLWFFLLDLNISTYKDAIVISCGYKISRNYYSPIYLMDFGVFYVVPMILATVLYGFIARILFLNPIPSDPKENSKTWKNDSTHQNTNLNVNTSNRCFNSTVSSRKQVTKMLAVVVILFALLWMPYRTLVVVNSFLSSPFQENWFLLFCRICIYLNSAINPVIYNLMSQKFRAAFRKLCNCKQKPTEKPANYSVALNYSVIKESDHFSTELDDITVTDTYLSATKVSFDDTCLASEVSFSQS

CCCCC(CC)COC(=O)CC#N (centres undefined)
active: Potency [5] 2.73 µM | Potency [6] 39.9 µM | Potency [7] 31.7 µM | Potency [8] 35.6 µM | Potency [10] 39.9 µM
inactive: outcome [1] | outcome [2] | outcome [3] | Potency [4] | Potency [9]

O=c1c(O)c(O)c1=O
inactive: outcome [1] | outcome [2] | outcome [11] | outcome [3] | Potency [4] | outcome [12] | Potency [5] | Potency [6] | Potency [7] | Potency [9] | Potency [10]

O=C(O)Cc1c(Cl)ccc(Cl)c1Cl
inactive: outcome [1] | outcome [13] | Potency [14] | outcome [11] | outcome [3] | outcome [15] | outcome [12] | Potency [5] | Potency [16] | Potency [9]
active: Potency [6] 15.9 µM

C=CC(=O)OCCOCCOCC
inactive: outcome [1] | outcome [2] | outcome [11] | outcome [3] | outcome [12] | Potency [5] | Potency [6] | Potency [7] | Potency [9] | Potency [10]

CCOC(=O)COc1ccc2c(C)c(CCN(CC)CC)c(=O)oc2c1Cl
inactive: outcome [1] | Potency [14] | outcome [11] | outcome [3] | Potency [4] | outcome [12] | Potency [5] | max activation [17] 4.23% | outcome [18] | outcome [19] | Potency [7] | Potency [10]

CC(=O)OCC(=O)[C@@]1(O)CC[C@H]2[C@@H]3CCC4=CC(=O)C=C[C@]4(C)[C@H]3[C@@H](O)C[C@@]21C
inactive: outcome [1] | outcome [2] | outcome [11] | outcome [3] | outcome [15] | outcome [12] | Potency [5] | outcome [18] | outcome [19] | Potency [16] | Potency [6] | Potency [7] | Potency [9]

O=C1CCCc2c(O)cccc21
inactive: outcome [1] | outcome [2] | Potency [4] | outcome [15] | outcome [12] | Potency [5] | Potency [16] | Potency [7] | Potency [9] | Potency [10]
active: Potency [8] 34.7 µM

CCCCC(CC)CCC(CC(C)C)OS(=O)(=O)O (centres undefined)
active: Potency [7] 31.7 µM
inactive: outcome [1] | outcome [2] | outcome [11] | Potency [5] | max activation [17] -2.27% | outcome [18] | outcome [19] | Potency [16] | Potency [8] | Potency [9] | Potency [10]

CCCCCCCCCCCCCCCCN(C)C
inactive: activity change, negative = cytotoxicity [1] 16.2% [at 6.97 µM] | activation [2] 0.329% [at 6.97 µM] | activity change, negative = cytotoxicity [11] 1.81% [at 8.39 µM] | caspase activation [3] 0.737% [at 8.39 µM] | activity change, negative = cytotoxicity [4] -2.77% [at 8.39 µM] | activity change, negative = cytotoxicity [12] -1.8% [at 8.39 µM] | activity change, negative = inhibition [6] -5.94% [at 10.5 µM] | activity change, negative = inhibition [7] -0.0403% [at 10.5 µM] | activity change, negative = inhibition [8] -22.3% [at 10.5 µM] | activity change, negative = inhibition [9] -6.11% [at 6.97 µM] | activity change, negative = inhibition [10] -0.256% [at 10.5 µM]
active: Potency [16] 3.19 µM

CCCCCCCCCCCBr
inactive: outcome [1] | outcome [2] | outcome [11] | outcome [3] | outcome [12] | Potency [5] | Potency [16] | Potency [6] | Potency [7] | Potency [8] | Potency [9] | Potency [10]

C=CCOC(=O)CCCCCCCC
inactive: outcome [1] | outcome [2] | Potency [4] | outcome [15] | outcome [12] | Potency [5] | Potency [6] | Potency [7] | Potency [9] | Potency [10]
active: Potency [16] 63.8 µM | Potency [8] 40.2 µM

CC(C)=CCC/C(C)=C\C#N
inactive: outcome [1] | outcome [2] | outcome [11] | Potency [4] | outcome [15] | outcome [12] | Potency [5] | Potency [7] | Potency [9] | Potency [10]
active: Potency [6] 39.9 µM

COc1ccc2cc(CCC(C)=O)ccc2c1
active: Potency [5] 10.6 µM | Potency [17] 8.91 µM | Potency [6] 11 µM
inactive: outcome [1] | outcome [2] | outcome [11] | Potency [4] | outcome [12] | outcome [18] | Potency [16] | Potency [9] | Potency [10]

Cc1cc(C)c(C)c(C)c1
inactive: outcome [1] | outcome [2] | outcome [11] | outcome [3] | Potency [4] | outcome [15] | Potency [5] | Potency [16] | Potency [6] | Potency [7] | Potency [8] | Potency [9] | Potency [10]

C=CC(=O)CC
inactive: outcome [1] | outcome [2] | outcome [11] | Potency [4] | outcome [12] | Potency [5] | Potency [16] | Potency [6] | Potency [7] | Potency [8] | Potency [9] | Potency [10]
